Laboratory results as given in the supplement of paper PMC11732987, “Enantioselective OTUD7B fragment discovery through chemoproteomics screening and high-throughput optimisation” (Communications Chemistry, 2025).

Assays:
Assay in all cases: log2 ratio of Biotin-Ahx-Ub-VS probe labelling (fragment/DMSO); higher = less target engagement (more negative = stronger competition), active = hit call of the paper (q ≤ 0.05, log2 ratio ≤ -1)
Settings in all cases: compound concentration: 200 uM; treatment time: 3 h
USP34 = USP34 (UniProt Q70CQ2)
USP34, sequence (Q70CQ2 whole entry, the tested form may be a part): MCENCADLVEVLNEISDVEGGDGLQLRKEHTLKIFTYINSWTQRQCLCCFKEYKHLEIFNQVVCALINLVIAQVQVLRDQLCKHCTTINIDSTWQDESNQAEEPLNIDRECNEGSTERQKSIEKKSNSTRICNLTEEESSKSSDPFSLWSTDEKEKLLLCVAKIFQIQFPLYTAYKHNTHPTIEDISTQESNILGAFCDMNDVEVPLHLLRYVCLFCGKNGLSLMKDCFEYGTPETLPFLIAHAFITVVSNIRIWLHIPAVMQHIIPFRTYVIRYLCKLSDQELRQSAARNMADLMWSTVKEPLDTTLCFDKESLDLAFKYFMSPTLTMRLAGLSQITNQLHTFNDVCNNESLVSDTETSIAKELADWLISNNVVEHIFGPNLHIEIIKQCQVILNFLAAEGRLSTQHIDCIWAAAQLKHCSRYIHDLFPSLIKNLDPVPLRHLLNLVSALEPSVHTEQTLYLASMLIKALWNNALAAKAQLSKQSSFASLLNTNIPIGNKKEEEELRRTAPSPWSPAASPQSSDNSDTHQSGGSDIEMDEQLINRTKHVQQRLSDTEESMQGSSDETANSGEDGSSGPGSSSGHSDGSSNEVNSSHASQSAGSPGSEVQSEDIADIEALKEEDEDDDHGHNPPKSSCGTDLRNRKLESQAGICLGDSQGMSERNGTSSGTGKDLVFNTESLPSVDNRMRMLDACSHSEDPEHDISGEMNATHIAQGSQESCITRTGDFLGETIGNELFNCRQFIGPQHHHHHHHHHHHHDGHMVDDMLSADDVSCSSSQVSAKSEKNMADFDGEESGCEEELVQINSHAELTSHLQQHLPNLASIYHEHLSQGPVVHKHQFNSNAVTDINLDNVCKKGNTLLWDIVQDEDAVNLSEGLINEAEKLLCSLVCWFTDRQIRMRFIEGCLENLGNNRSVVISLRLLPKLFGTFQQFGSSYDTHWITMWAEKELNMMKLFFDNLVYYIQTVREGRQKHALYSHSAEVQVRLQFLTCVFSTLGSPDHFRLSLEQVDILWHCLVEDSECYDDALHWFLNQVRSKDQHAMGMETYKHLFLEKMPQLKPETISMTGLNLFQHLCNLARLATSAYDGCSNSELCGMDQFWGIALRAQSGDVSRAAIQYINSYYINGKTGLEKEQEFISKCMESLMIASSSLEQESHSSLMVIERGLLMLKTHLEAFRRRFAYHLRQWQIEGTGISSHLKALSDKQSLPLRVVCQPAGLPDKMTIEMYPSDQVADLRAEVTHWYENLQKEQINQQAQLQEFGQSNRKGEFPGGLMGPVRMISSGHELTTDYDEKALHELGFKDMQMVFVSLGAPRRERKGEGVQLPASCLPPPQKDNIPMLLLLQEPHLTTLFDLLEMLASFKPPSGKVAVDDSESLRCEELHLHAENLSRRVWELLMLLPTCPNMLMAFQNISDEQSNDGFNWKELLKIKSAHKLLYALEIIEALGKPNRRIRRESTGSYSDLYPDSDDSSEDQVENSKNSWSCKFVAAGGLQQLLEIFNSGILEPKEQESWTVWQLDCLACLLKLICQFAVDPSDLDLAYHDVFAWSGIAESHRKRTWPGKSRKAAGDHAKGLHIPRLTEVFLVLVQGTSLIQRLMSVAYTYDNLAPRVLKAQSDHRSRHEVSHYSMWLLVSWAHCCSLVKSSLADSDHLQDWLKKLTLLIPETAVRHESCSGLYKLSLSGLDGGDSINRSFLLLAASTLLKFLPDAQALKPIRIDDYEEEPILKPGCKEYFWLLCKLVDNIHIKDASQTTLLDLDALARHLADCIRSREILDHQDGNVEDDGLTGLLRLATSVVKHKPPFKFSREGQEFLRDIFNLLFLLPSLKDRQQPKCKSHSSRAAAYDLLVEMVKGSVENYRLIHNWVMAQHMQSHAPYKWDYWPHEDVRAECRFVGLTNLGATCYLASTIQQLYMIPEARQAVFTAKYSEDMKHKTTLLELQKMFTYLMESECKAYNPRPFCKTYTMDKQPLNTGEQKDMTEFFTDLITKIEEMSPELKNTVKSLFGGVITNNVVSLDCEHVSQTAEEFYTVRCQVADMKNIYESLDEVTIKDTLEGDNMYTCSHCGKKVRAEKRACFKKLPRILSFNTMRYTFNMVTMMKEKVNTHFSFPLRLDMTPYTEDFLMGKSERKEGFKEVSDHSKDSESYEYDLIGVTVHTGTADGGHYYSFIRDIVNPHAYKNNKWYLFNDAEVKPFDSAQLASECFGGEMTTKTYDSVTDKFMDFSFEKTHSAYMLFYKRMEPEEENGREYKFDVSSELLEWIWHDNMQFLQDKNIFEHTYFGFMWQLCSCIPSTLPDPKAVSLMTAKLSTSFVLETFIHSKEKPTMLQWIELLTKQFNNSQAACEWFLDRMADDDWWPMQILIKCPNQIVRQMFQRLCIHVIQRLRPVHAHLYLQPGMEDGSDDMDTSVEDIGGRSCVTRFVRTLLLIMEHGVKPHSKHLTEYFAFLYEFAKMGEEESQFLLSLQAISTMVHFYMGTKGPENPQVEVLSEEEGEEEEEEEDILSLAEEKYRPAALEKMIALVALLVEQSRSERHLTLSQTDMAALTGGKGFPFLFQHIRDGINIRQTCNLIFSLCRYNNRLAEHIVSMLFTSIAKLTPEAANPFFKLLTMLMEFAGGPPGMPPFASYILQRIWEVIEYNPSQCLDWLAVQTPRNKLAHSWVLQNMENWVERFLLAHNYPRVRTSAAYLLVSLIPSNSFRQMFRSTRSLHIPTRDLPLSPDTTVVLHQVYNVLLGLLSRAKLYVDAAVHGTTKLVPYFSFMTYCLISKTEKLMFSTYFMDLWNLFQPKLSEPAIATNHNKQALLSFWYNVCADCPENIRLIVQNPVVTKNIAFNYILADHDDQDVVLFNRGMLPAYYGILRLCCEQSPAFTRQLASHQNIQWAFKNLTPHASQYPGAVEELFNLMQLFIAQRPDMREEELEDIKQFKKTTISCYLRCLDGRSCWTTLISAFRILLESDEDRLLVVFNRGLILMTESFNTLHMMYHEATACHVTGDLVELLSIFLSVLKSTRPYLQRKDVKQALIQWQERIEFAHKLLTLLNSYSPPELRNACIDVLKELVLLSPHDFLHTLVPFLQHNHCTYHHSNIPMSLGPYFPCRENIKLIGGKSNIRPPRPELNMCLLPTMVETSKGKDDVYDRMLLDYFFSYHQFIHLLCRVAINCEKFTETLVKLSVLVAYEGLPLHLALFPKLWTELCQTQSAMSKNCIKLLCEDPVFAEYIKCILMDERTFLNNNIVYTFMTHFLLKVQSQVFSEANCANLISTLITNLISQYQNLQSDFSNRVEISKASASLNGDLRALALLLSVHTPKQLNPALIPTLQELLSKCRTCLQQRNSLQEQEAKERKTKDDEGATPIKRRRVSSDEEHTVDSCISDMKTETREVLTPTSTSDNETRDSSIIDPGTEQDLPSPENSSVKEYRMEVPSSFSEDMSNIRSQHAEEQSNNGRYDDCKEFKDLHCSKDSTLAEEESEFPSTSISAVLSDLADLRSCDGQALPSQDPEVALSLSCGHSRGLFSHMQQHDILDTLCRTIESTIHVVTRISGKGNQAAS
Procedure, shortened: (§1)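 Labelled DUBs from HEK293T lysate were NeutrAvidin-enriched, digested with LysC and trypsin, and run by diaPASEF LC-MS/MS. Before that, each 495 µg sample in Tris/CHAPS/IGEPAL buffer with protease inhibitors was treated in triplicate with fragment at 200 µM or vehicle for 3 h, then with Biotin-Ahx-Ub-VS at 0.5 µM final for 1 h. Values are average log2 ratios of fragment over vehicle by unpaired t-test, based on global-median-normalised Spectronaut label-free quantities from proteins with ≥2 unique peptides.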

USP36 = target: T1, USP36 (UniProt Q9P275)
T1 sequence (whole entry): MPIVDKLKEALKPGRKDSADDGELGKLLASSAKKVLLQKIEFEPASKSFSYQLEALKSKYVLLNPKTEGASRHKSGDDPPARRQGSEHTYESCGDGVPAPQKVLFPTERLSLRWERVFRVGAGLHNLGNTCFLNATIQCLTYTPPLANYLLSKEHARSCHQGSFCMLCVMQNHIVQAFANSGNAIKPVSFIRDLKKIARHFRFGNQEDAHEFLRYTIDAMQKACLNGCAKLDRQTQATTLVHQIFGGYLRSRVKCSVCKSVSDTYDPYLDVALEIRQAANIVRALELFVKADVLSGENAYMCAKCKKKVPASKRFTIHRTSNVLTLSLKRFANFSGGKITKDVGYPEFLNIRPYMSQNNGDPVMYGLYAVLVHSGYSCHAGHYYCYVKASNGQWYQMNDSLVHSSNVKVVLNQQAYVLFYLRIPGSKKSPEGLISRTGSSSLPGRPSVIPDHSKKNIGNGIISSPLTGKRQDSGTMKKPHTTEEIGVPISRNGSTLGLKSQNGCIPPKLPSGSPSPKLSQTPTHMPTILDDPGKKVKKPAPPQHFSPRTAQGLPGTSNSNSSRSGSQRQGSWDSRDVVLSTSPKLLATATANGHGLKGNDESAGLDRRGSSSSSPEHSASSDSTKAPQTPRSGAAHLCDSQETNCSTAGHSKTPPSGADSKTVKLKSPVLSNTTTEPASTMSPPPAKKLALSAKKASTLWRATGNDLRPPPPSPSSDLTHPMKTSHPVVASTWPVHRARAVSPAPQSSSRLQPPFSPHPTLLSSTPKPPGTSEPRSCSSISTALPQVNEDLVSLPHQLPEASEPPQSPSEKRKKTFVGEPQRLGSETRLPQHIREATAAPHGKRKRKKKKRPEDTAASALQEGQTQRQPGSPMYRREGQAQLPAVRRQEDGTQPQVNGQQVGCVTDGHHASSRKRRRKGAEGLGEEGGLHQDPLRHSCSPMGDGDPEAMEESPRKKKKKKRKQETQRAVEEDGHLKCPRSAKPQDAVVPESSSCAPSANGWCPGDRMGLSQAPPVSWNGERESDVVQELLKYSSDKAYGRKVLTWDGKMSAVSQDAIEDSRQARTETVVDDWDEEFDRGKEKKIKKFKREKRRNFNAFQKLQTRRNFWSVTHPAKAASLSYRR
Procedure, shortened: as §1

USP38 = target: T2, USP38 (UniProt Q8NB14)
T2 sequence (whole entry): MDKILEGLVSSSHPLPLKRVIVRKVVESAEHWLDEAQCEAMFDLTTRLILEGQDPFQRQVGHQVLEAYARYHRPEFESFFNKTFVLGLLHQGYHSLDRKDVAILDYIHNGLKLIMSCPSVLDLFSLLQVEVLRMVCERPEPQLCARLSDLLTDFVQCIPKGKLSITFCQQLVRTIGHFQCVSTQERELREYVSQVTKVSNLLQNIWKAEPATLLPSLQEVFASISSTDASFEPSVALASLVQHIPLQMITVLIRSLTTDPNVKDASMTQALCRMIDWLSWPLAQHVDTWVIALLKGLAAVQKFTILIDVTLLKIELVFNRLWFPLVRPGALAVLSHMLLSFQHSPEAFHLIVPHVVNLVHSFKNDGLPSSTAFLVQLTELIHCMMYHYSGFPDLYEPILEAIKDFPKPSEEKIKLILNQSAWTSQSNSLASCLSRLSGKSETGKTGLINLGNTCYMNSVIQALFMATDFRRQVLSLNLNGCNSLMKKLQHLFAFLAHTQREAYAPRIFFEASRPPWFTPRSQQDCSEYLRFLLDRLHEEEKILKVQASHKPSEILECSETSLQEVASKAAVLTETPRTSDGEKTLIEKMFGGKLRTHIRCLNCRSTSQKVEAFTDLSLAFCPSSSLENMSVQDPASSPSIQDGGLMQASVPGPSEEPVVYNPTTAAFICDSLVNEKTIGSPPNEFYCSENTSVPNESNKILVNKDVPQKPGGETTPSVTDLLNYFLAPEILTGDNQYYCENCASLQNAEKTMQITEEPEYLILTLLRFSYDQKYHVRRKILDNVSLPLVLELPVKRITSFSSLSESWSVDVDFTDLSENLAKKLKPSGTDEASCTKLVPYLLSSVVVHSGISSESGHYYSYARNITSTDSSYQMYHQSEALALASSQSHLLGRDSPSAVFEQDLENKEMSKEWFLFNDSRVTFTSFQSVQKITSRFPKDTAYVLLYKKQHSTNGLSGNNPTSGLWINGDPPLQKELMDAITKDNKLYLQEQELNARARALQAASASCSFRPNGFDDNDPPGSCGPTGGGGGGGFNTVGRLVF
Procedure, shortened: as §1

USP39 = target: T3, USP39 (UniProt Q53GS9)
T3 sequence (whole entry): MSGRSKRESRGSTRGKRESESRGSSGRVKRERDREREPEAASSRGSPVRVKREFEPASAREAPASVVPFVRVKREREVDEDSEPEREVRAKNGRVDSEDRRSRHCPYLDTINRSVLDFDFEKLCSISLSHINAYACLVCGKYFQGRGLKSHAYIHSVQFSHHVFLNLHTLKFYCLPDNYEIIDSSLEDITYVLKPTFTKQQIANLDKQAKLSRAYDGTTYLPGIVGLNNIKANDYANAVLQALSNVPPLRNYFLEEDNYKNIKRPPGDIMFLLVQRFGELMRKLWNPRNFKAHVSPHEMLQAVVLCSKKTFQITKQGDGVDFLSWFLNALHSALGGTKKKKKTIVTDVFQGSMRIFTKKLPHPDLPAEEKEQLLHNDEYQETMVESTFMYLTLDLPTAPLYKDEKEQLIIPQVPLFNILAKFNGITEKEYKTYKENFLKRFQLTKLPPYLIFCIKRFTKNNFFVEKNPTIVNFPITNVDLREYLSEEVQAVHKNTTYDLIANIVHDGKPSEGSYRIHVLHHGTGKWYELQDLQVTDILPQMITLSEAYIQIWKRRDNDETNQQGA
Procedure, shortened: as §1

USP4 = target: T4, USP4 (UniProt Q13107)
T4 sequence (whole entry): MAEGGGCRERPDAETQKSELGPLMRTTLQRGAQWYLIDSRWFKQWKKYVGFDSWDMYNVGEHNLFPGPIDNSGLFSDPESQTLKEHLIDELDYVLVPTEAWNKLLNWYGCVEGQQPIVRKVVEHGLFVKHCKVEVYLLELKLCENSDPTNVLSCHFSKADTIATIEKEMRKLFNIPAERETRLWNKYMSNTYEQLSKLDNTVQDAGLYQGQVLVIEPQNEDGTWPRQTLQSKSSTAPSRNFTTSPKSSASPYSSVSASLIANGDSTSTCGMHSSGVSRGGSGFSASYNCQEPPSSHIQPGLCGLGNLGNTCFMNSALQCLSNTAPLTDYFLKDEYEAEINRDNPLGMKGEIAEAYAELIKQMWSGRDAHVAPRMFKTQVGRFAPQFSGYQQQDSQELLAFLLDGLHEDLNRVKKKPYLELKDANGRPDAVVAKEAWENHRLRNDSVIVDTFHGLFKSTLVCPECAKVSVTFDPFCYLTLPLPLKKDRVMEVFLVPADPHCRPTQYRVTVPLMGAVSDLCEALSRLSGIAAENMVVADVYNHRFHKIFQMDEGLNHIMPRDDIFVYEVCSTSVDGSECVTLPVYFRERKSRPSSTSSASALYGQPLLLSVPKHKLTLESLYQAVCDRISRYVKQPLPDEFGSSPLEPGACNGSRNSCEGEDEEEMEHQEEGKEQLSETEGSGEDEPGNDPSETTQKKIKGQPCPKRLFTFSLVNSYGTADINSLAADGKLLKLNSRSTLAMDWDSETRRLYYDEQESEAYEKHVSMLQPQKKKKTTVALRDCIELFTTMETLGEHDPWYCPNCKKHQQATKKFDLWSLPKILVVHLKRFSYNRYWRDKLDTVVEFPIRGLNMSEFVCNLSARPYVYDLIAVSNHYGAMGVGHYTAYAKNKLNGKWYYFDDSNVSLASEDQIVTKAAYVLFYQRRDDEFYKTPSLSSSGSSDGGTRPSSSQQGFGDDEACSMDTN
Procedure, shortened: as §1

Measured: log2 ratio of Biotin-Ahx-Ub-VS probe labelling

COc1ccc(Cl)cc1NC(=O)CCl
inactive: USP34 -0.301 | USP36 -0.44 | USP38 -0.283 | USP39 0.264 | USP4 -0.469
